The panel holds about 83,000 compounds, 20% with a hit somewhere; the sample as a whole holds those more often.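 Method: cells in 96-well plates; compound added at one concentration; 48 h incubation; percent growth measured; values under 10 scored active.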 Values without a mark were called inactive. Calls of active or inactive are those of the source.
Assays:
Experiment in all cases: NCI-60 one-dose screen, 48 h (100 = growth as untreated, 0 = no growth, -100 = all killed)
T-47D breast = conditions: 10 µM
BT-549 breast = conditions: 10 µM
MDA-MB-435 melanoma = conditions: 10 µM
SW-620 colon = conditions: 10 µM
MCF7 breast = conditions: 10 µM unless noted
HCT-116 colon = conditions: 10 µM
HCC-2998 colon = conditions: 10 µM
KM12 colon = conditions: 10 µM

SMILES | growth (T-47D breast) | growth (BT-549 breast) | growth (MDA-MB-435 melanoma) | growth (SW-620 colon) | growth (MCF7 breast) | growth (HCT-116 colon) | growth (HCC-2998 colon) | growth (KM12 colon)
O=C1C[C@H](c2ccccc2)[C@H](c2ccccc2)C1 | 99.1% | 93.7% | 108% | 109% | 99.1% | 99.1% | 104% | 115%
O=C(CN1CCNCC1)N1CCOCC1 | 102% | 113% | 109% | 108% | 97.8% | 103% | 108% | 108%
NC(C(=O)O)C(O)c1ccco1 (stereo not given) | 98% | 109% | 107% | 102% | 95.2% | 111% | 107% | 107%
COc1ccc(NC(=O)CCl)cc1 | 62.7% | 66.3% | 87% | 98.3% | 64.4% | 53.5% | 99.6% | 85.5%
CC1CC(O)C2C3(C)CCCC2(COC3=O)C12CCC1(CCOC1=O)O2 (stereo not given) | 102% | 96.1% | 101% | 102% | 103% | 97.4% | 122% | 107%
CCCCC(O)c1ccccc1 (stereo not given) | 87.2% | 110% | 108% | 108% | 103% | 108% | 104% | 106%
CCN(CC)C(=O)/C=C(/C)c1ccccc1 | 102% | 94.5% | 108% | 102% | 102% | 106% | 88.6% | 111%
CC(=O)OCC(=O)[C@@]1(O)CC[C@H]2[C@@H]3CC[C@@H]4C[C@H](O)CC[C@]4(C)[C@H]3C(=O)C[C@@]21C | 108% | 102% | 103% | 103% | 108% | 99.9% | 97.5% | 112%
C=CC[N+](C)(C)C | 103% | 114% | 102% | 107% | 101% | 104% | 103% | 114%
CCC/C=C(\C)C(C)(C#N)C(=O)OCC (stereo not given) | 112% | 116% | 96.3% | 109% | 97.1% | 120% | 118% | 110%
O=C(O)/C=C/C(=O)NCc1ccccc1 | 98.5% | 104% | 101% | 109% | 91.9% | 106% | 95.7% | 104%
Nc1nc(N)c(N=Nc2ccc(C(=O)O)cc2)c(N)n1 | 100% | 97% | 103% | 90.8% | 104% | 95.4% | 100% | 115%
C=CCNC(=O)c1ccc(OC)cc1 | 103% | 106% | 109% | 126% | 95.2% | 105% | 93.3% | 122%
O=C(NC1CCCCC1)OCc1c(COC(=O)NC2CCCCC2)c(-c2ccc(Cl)c(Cl)c2)n2c1CCC2 | 20.8% | 53.7% | 56.3% | 32.6% | 27.4% | 15.5% | 30.5% | 56.3%
C#CC(C)(O)c1ccc(Cl)cc1 (stereo not given) | 86.1% | 105% | 110% | 109% | 97% | 96.8% | 97.8% | 105%
CC1CCC(C(=O)O)N1 (stereo not given) | 86.4% | 102% | 111% | 113% | 95% | 102% | 97.8% | 106%
O=C1Cc2cc(O)ccc2O1 | 101% | 109% | 105% | 113% | 101% | 101% | 105% | 112%
Cc1ccc(Cl)cc1N1C(=O)CC(Sc2ccccc2N)C1=O (stereo not given) | 103% | 111% | 102% | 108% | 90.2% | 111% | 101% | 112%
CC(=O)c1ccc(N=C(C#N)C2=C(O)c3ccccc3C2=O)cc1 | 93.4% | 98.3% | 110% | 114% | 83.1% | 106% | 98.1% | 107%
CCOC(=O)C(=O)C=P(c1ccccc1)(c1ccccc1)c1ccccc1 | 97.7% | 102% | 113% | 114% | 97.5% | 100% | 107% | 99.6%
CN(C)/N=C/c1ccccc1O | 98.6% | 97.5% | 107% | 100% | 106% | 94.6% | 117% | 107%
C=CCNc1nnc(C)s1 | 95.4% | 122% | 124% | 107% | 102% | 104% | 112% | 101%
CN(C)c1ccc2oc(=O)c3ccccc3c2c1 | 96.1% | 40.3% | 109% | 85.2% | 72.9% | 83.2% | 88.5% | 90.9%

SMILES | growth (T-47D breast) | growth (BT-549 breast) | growth (MDA-MB-435 melanoma) | growth (SW-620 colon) | growth (MCF7 breast) | growth (HCT-116 colon) | growth (HCC-2998 colon) | growth (KM12 colon)
Cc1cccc(CO)c1 | 98.8% | 106% | 108% | 103% | 96.6% | 104% | 112% | 97%
O=C(CS)Nc1ccc2ccccc2c1 | 90.9% | 118% | 116% | 95.2% | 85.3% | 94.6% | 80.5% | 102%
C/C=C/CC(C)C(O)C1C(=O)NC(CC)C(=O)N(C)CC(=O)N(C)C(CC(C)C)C(=O)NC(C(C)C)C(=O)N(C)C(CC(C)C)C(=O)NC(C)C(=O)NC(C)C(=O)N(C)C(CC(C)C)C(=O)N(C)C(CC(C)C)C(=O)N(C)C(C(C)C)C(=O)N1C (stereo not given) | 23.2% | -14.4% (active) | -6.76% (active) | 31.3% | 18.7% | 8.61% (active) | 1.86% (active) | 17.7%
Nc1ncnc2c1nc(N)n2C1OC(CO)C(O)C1O (stereo not given) | -46.3% (active) | -83.6% (active) | -80.3% (active) | -11.8% (active) | -20.5% (active) | 1.19% (active) | -82% (active) | -77.3% (active)
N#CC(=Nc1cccc(F)c1)C1=C(O)c2ccccc2C1=O | 83.2% | 89.2% | 99.4% | 95.4% | 83.2% | 97% | 101% | 102%
CCOC(=O)c1[nH]c(C)c(C(C)=O)c1C | 86.9% | 107% | 94.7% | 99.4% | 87.1% | 90.4% | 88.6% | 98.3%
Cc1cc(C)c(CC(=O)O)c(C)c1 | 106% | 104% | 104% | 102% | 95.9% | 105% | 111% | 103%
Nc1ccc(NC(=O)c2cccc(N)c2)cc1 | 95.9% | 93.3% | 104% | 102% | 105% | 94.4% | 107% | 103%
CCOC(=O)c1ccc(Nc2sc(C(=O)c3cccc([N+](=O)[O-])c3)c(N)c2C#N)cc1 | 48% | 52.9% | -2.02% (active) | 5.69% (active) | 7.42% (active) | 0.851% (active) | 45.8% | 17.5%
CCCCOC(=O)c1ccc(C(C)C)cc1 | 88.7% | 92.1% | 103% | 111% | 94.9% | 85.4% | 107% | 104%
CN(C)CCN(Cc1ccccc1)c1ccccc1 | 95% | 119% | 95% | 102% | 112% | 113% | 105% | 113%
O=C(c1ccc(O)cc1)c1ccc(O)cc1 | 113% | 122% | 105% | 113% | 113% | 95% | 105% | 100%
CCOC(=O)c1ccc(NC(=S)P(=O)(c2ccccc2)c2ccccc2)cc1 | 109% | 101% | 91.1% | 102% | 100% | 91.7% | 108% | 96.2%
Cc1cc(C)cc(NCCC#N)c1 | 107% | 123% | 111% | 102% | 101% | 106% | 109% | 107%
COc1cc(C2NC(=O)C(C#N)=C(Nc3cccc(C)c3)S2)ccc1O (stereo not given) | 93.5% | 101% | 104% | 104% | 92.9% | 103% | 106% | 104%
CN(C)C(=O)Oc1cccc([N+](C)(C)C)c1 | 99.8% | 112% | 105% | 108% | 87% | 109% | 106% | 102%
OC1CCCc2ccccc21 (stereo not given) | 101% | 98.1% | 104% | 107% | 94.1% | 111% | 119% | 109%
COc1ccccc1N=Nc1c(O)ccc2cc(S(=O)(=O)O)ccc12 | 91.4% | 99.4% | 108% | 103% | 93.2% | 103% | 96.3% | 104%
COC(=O)c1ccc(NC(=O)CCl)cc1 | 69.7% | 67.9% | 73.8% | 76.6% | 58.3% | 70% | 113% | 83.6%
CC(=O)OCC1CCCO1 (stereo not given) | 93.1% | 107% | 100% | 87.3% | 94.2% | 105% | 84.8% | 102%
CC1(C)N=C(N)N=C(N)N1c1cccc(Br)c1 | 80.9% | 46.7% | 26.3% | 36.6% | 23.6% | 22.9% | 23.4% | 40.6%
C1CNC(C2=NCCN2)=N1 | 101% | 111% | 93.4% | 100% | 98.7% | 96.7% | 92.3% | 95.4%
